Sfp PPTase inh: blocks B. subtilis Sfp PPTase activity; Q9F4F7; Biochemical Sfp PPTase activity, qHTS; Potency, µM, usual class: inhibitors; 310,000 tested, 3.5% active; AID 1490; active = well fitted curve in the direction sought with a large enough effect; inconclusive = small, poorly fitted or top-dose-only effect, or another doubt; inactive = no such curve, though single readings can be large; an effect the other way counts as inactive or inconclusive;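 note: the enzyme is Sfp with the accession as filed and its product quenches rhodamine fluorescence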
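Buffer: 50 mM Hepes-Na pH 7.6, 10 mM MgCl2, 0.01% Nonidet P-40, 0.01% BSA. Enzyme 15 nM, pre-exposed to compound 15 min; substrates then added and fluorescence change tracked over 30 min.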
Coupling enz: counter-screen for Giardia aldolase inhibitors: coupling enzyme system; coupling enzyme system counterscreen, AmpLite Red fluorescence; activity change, negative = inhibition, % at 58.2 µM, hits read low; 290,000 tested, 0.67% active; AID 2472; in the data active = activity change below about -30%
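Counterscreen of the coupled detection system alone, without aldolase: glyceraldehyde-3-phosphate coupling enzymes plus AmpLite Red readout. Compounds at 57.5 uM final, 10 min RT preincubation, 20 min RT reaction, fluorescence 525/598 nm.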
RGS12 GoLoco inh: RGS12 GoLoco-Gai1 interaction inhibition; Gai1:RGS12 GoLoco peptide FP, rhodamine, 10 min; P63096; 230,000 tested, 0.44% active; Potency, µM (top dose mostly 61.6 µM), hits mostly inhibitors; active = well fitted inhibition curve with a large enough effect, not every such curve was filed as active; inactive = no such curve, though single readings can be large or run the other way; note: nearly all actives have a fitted effect of over 30% in size
ALDH1A1 inh: ALDH1A1 (human) enzyme inhibition | P00352 | Purified ALDH1A1, NADH fluorescence, propionaldehyde substrate | Potency, µM (titrated, usually from 75.3 µM), usual class: inhibitors | 220,000 tested, 7.3% active | AID 1030
Target sequence (P00352 whole entry, looked up): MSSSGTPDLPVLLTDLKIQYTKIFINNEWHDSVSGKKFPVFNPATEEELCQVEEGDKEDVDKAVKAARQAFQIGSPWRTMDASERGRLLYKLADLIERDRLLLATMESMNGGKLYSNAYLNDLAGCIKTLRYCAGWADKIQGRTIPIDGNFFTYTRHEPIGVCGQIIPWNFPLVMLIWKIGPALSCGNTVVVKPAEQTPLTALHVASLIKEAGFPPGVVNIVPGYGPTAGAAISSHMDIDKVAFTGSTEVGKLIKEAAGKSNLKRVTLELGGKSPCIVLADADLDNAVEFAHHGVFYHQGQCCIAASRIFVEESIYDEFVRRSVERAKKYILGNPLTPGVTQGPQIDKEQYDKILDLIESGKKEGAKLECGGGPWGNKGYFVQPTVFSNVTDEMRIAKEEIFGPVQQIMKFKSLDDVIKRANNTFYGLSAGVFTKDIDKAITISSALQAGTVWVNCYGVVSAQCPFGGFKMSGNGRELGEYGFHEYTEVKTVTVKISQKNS
KDM4E inh: JMJD2E (human) inhibition. B2RXH2. JMJD2E catalytic domain, FDH-coupled NADH fluorescence (FDH is formaldehyde dehydrogenase). Potency, µM (titrated, usually from 57.1 µM), hits mostly inhibitors. 230,000 tested, 1.6% active; note: nearly all actives have a fitted effect of over 50% in size
NPSR antag: blocks cAMP signaling of the human neuropeptide S receptor | Q6W5P4 | CHO-NPSR cells, cAMP TR-FRET, antagonist mode | Potency, µM (titrated, usually from 38.3 µM), actives largely listed as inhibitors | 220,000 tested, 1% active | AID 1461; active = well fitted curve in the direction sought with a large enough effect; inconclusive = small, poorly fitted or top-dose-only effect, or another doubt; inactive = no such curve, though single readings can be large; an effect the other way counts as inactive or inconclusive; note: nearly all actives have a fitted effect of over 50% in size
A number is an active result; 0 = inactive; ? = inconclusive; - = no result given. Shown are actives, neighbours in structure and some others; about 8.5% of the full set was active somewhere. Unless noted, calls come from the whole dose curve; as a rule, active = well fitted inhibition curve with a large enough effect (not every such curve was filed as active); inconclusive = small, poorly fitted or top-dose-only effect, or another doubt; inactive = no such curve, though single readings can be large or run the other way.

SMILES	Sfp PPTase inh	Coupling enz	RGS12 GoLoco inh	ALDH1A1 inh	KDM4E inh	NPSR antag
Cc1[nH]nc2c1C(c1ccc(O)cc1)C1=C(CC(C)(C)CC1=O)N2 (configuration not stated)	0	0	0	?	?	0
CN(C)c1ccc(/C=C(\C#N)c2ccccn2)cc1	0	0	0	9.5µM	0	0
O=C(NCc1ccc2c(c1)OCO2)c1ccc2c(c1)OCO2	0	0	0	-	0	0
Cc1ccc(OCC(=O)N/N=C/C=C/c2ccco2)cc1C	45µM	0	0	?	0	0
Cc1[nH]c(=S)c(C#N)c(C)c1C(=O)Nc1ccccc1	44.7µM	0	0	?	?	0
CCC(C)c1ccccc1NC(=S)NC(=O)c1ccco1 (configuration not stated)	0	-	-	-	-	-
O=C(c1ccccc1)N1CCN(c2ccc([N+](=O)[O-])c(NCC3CCCO3)c2)CC1 (configuration not stated)	0	0	0	13µM	0	0
CCOc1ccc(-c2ccc(SCC(=O)N3CCN(c4ccccc4)CC3)nn2)cc1	0	0	0	18µM	0	0
O=C(C1CCN(C2CC(=O)N(c3ccc(F)cc3)C2=O)CC1)N1CCOCC1 (configuration not stated)	0	0	0	7.08µM	0	0
O=C(Nc1nnc(-c2ccco2)o1)c1ccc(N2C(=O)CCC2=O)cc1	79µM	0	0	0	0	0
C=CCc1cccc(C2C(C)CCC3C(=O)N4C(CCC(C)C4c4cccc(CC=C)c4)C(=O)N32)c1 (configuration not stated)	0	0	-	6.3µM	-	-
Cn1sc(NC(=O)c2cccc(Cl)c2)nc1=O	0	0	0	0	0	0
COC(=O)c1ccc2nc(NC(=O)C3CCCCC3)sc2c1	0	0	0	25.1µM	0	0
COc1ccc(N2CCN(C(=O)c3ccccc3F)CC2)c([N+](=O)[O-])c1	0	0	0	-	0	0
CCOc1cc(C(=O)NC(=S)Nc2ccc(Cl)c(C(=O)O)c2)cc(OCC)c1OCC	?	0	0	19µM	0	0
CC(=O)N(Cc1ccco1)c1nc(C(=O)Nc2ccc(Cl)cc2)c(C)s1	20µM	0	0	?	0	0
Cn1cccc1CC(=O)NNC(=S)NC(=O)c1ccccc1Br	0	0	0	0	0	0
O=Cc1ccc(Sc2nnc(-c3ccccc3)o2)c([N+](=O)[O-])c1	0	0	0	7.9µM	0	0
COC(=O)N1CCC2(CC1)CN(c1ccccc1)C2	0	0	0	0	-	-
CC(C)(C)OC(=O)N1CCCC1C(=O)NC1COC2CC(n3ccc(=O)[nH]c3=O)OC12 (configuration not stated)	0	0	-	-	-	-
CCOC(=O)/C(C#N)=C/c1cc(C)n(-c2ccccc2)c1C	0	0	0	11.2µM	0	0
Cc1ccc(S(=O)(=O)N/N=C/c2ccc(O)cc2O)cc1[N+](=O)[O-]	50µM	0	0	-	0	0
CC(C)(C)NC(=O)C(c1ccncc1)N(C(=O)Cn1nnc(-c2ccc(F)cc2)n1)c1ccccc1F (configuration not stated)	?	0	0	?	0	0
Nc1cccc2nsnc12	0	0	0	-	?	0
CCCCCC(=O)NNC(=S)NC(=O)c1ccc([N+](=O)[O-])cc1	35µM	0	0	6.3µM	0	0
SMILES	Sfp PPTase inh	Coupling enz	RGS12 GoLoco inh	ALDH1A1 inh	KDM4E inh	NPSR antag
CC12CN3CC(C)(CN(C1)C3c1ccccc1F)C2 (configuration not stated)	0	0	0	0	0	0
Cc1ccc(C)c(N2C(=O)CC(N3CCN(Cc4ccc5c(c4)OCO5)CC3)C2=O)c1 (configuration not stated)	0	0	0	?	0	0
CSCC[C@H](NC(=O)OC(C)(C)C)C(=O)NCC1CCC(C(=O)N[C@@H](Cc2ccccc2)C(=O)O)CC1 (some centres not stated)	0	0	-	-	-	-
CCN(CC)C(=O)c1sc(NC(=O)c2cccc([N+](=O)[O-])c2)c(C#N)c1C	0	0	0	0	0	0
COc1cc(/C=C2\SC(=O)NC2=O)ccc1Oc1ccc([N+](=O)[O-])cc1[N+](=O)[O-]	56.2µM	0	0	?	0	10µM
S=c1[nH]nc(-c2cc(-c3ccco3)[nH]n2)n1-c1cccc2ccccc12	10µM	0	0	?	0	0
CC(C)(C)c1nnc(NC(=S)Nc2ccccc2)s1	0	0	0	25µM	0	0
NC(=S)n1[nH]c(-c2ccc([N+](=O)[O-])cc2)c(N=Nc2ccccc2[N+](=O)[O-])c1=O	0	0	0	?	0	0
COc1cccc(OCC(=O)NNC(=S)Nc2ccc(Cl)cc2Cl)c1	0	0	0	2µM	0	0
O=C(NCCc1ccccc1)C1CCC(CNS(=O)(=O)c2cccc3cccnc23)CC1 (configuration not stated)	0	0	0	-	0	0
COc1ccccc1OCC(O)CN1CCN(C(=O)c2ccccc2)CC1 (configuration not stated)	0	0	-	-	-	-
O=C(NC(=S)NCCc1ccccc1)c1ccccc1	0	0	0	16µM	0	0
CC1C/C(=N\NC(=O)c2cccnc2)CC(C)(C)C1 (configuration not stated)	0	0	0	?	0	0
O=C(O)C(S)[C@@H](S)C(=O)O (some centres not stated)	0	0	0	3.5µM	?	-
Cc1oc(C(C)(C)C)cc1C(=O)N1CCN(C(c2ccccc2)c2ccccc2)CC1	0	0	0	8.9µM	0	?
CCOC(=O)C1CCCN(C2=NC(=O)/C(=C/c3ccc(OC)cc3)S2)C1 (configuration not stated)	0	0	-	-	-	-
COc1ccc(CNCCC(c2ccccc2)c2ccc3c(c2)OCO3)cc1 (configuration not stated)	35µM	0	0	?	0	?
O=C(CN1C(=O)C2C3C=CC(C4CC34)C2C1=O)OCC(=O)c1ccccc1 (configuration not stated)	0	0	0	0	0	0
Cc1ccnc(Nc2nc3ccccc3o2)n1	71µM	0	0	0	0	0
NS(=O)(=O)c1ccc(CNC(=O)c2ccncc2)cc1	0	0	-	-	-	-
COc1ccc(C2NC(=O)C(C#N)=C(S)N2c2ccccc2)cc1OC (configuration not stated)	20µM	0	0	?	0	0
COC(=O)C1C(=O)c2c([nH]c(C(=O)OC3CCCC3C)c2C)CC1C (configuration not stated)	0	0	0	12.6µM	0	?
COC(=O)c1nc2ccc(N3CCOCC3)cc2c(C)c1C(=O)OC	0	-51	0	0	0	0
CCC(CC)C(=O)Nc1nnc(S(=O)(=O)N2CCCc3ccccc32)s1	0	0	-	-	-	-
CC(=O)Oc1ccc(N2C(=O)C3C4C=CC(CC4)C3C2=O)cc1[N+](=O)[O-] (configuration not stated)	0	0	0	0	0	0
SMILES	Sfp PPTase inh	Coupling enz	RGS12 GoLoco inh	ALDH1A1 inh	KDM4E inh	NPSR antag
CSCC[C@H](NC(=O)N1CCn2c1nc1ccccc12)C(=O)NCC1CCCO1 (some centres not stated)	0	-	-	-	-	-
O=C1CCC(=O)N1c1ccc(CSc2nc3ccccc3[nH]2)cc1	0	0	0	14µM	0	0
O=c1c2ccccc2c(C=NCCCN2CCOCC2)c(O)n1Cc1ccc2c(c1)OCO2	0	0	0	0	0	0
CCC(C)C(=O)Nc1nnc(-c2cccs2)s1 (configuration not stated)	50µM	0	0	?	?	0
CCN(CC)c1ccc(/C=N/NC(=O)c2ccc3nc[nH]c3c2)c(O)c1	0	0	0	-	?	0
Cc1ccc(S(=O)(=O)n2nc(-c3ccc(Cl)cc3)nc2NCc2ccco2)cc1	0	0	0	3.5µM	0	0
